The panel holds about 83,000 compounds, 20% with a hit somewhere; the sample as a whole holds those more often.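 Testing used 96-well plates and a 48-hour single-concentration exposure. Example: -40 means 40% of the starting cells died.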 A number with no mark means an inactive call. Calls of active or inactive are those of the source. The calls were made as follows: active = growth percent below 10; inactive = the rest.
Tested on: K-562 leukemia
Assay: NCI-60 one-dose screen, 48 h (100 = growth as untreated, 0 = no growth, -100 = all killed)
Conditions: 10 µM

SMILES | growth
Nc1nc(N)c(NC(=O)CNc2ccc(C(=O)O)cc2)c(N)n1 | 106%
COc1ccc(-c2nn(-c3cccc(NC(=O)c4cc(C(F)(F)F)cc(C(F)(F)F)c4)c3)cc2-c2ccncc2)cc1Cl | 31.3%
O=C1/C(=C\c2ccccc2)CN(C(=O)c2ccccc2)C/C1=C\c1ccccc1 | 2.41% (active)
COc1ccc(/C=C2/CN(C(=O)c3ccc(C)cc3)C/C(=C\c3ccc(OC)cc3)C2=O)cc1 | 23.7%
COc1ccc(S(=O)(=O)NCCCNc2nccc(-c3c(-c4ccc(F)cc4)nc4sccn34)n2)cc1 | 17.6%
COc1ccc(-c2cc(-c3ccc(N(C)C)cc3)c(C#N)c(N3CCCC3)n2)cc1 | 69.3%
CCOC(=O)N/N=C\C(C)=N\NC(=O)OCC | 98.7%
CN(C)Cc1cn(-c2ncc(-c3ccc(C(F)(F)F)cc3)c(NC3CCCCCC3)n2)nn1 | 38.2%
CC(C)=NNc1ncnc2c1ncn2C1OC(CO)C(O)C1O (stereo not drawn) | 14.8%
O=C(Nc1cccc(-n2cc(-c3ccncc3)c(-c3ccc(O)c(Cl)c3)n2)c1)c1cc(C(F)(F)F)cc(C(F)(F)F)c1 | 35.9%
CCCC(F)C(=O)O (stereo not drawn) | 97.6%
Nc1nc(Nc2ccccc2)n[nH]1 | 98.6%
COc1ccc(-n2c(SCc3cc(OC)c(OC)c(OC)c3)nc3ccc(C)cc3c2=O)cc1 | 16.9%
O=C(Nc1ccc(CN2CCc3nc4cc(O)c(O)cc4cc32)cc1)c1ccc(Cl)c(Cl)c1 | 115%
CCOCCOCCOCCOCCOCCOCCOCCOCCOCCO (tested in a mixture with another compound) | 4.03% (active)
CCCCCCc1cc(N=Nc2ccc(S(=O)(=O)Nc3cc(C)nc(C)n3)cc2)c(O)cc1O | 93.8%
CCN1CCN(c2nc3ccccc3c3c(=O)c4ccccc4sc23)CC1 | 12.8%
COc1ccc(-c2nn(-c3cccc(NC(=O)Nc4ccccc4)c3)cc2-c2ccncc2)cc1Cl | 10.4%
C#Cc1ccc(-n2c(/C=C/c3ccc4ccccc4c3)nc3ncccc3c2=O)cc1 | 6.94% (active)
Cc1ccc(S(=O)(=O)Oc2ccc3c4c(c(=O)oc3c2)CCCCC4)cc1 | 36.7%
N=C(N)c1ccc(-c2ccc(-c3cccs3)s2)cc1 | -56% (active)
COc1cc(-c2cc(/C=C/C(=O)c3ccc(N)cc3)[nH]n2)cc(OC)c1OC | 10.9%
CCOC(=O)C(NC(=O)C(Cl)Cl)C(O)c1ccccc1 (stereo not drawn) | 87.5%
